This is one part of a sample in which hits are shown more often than they occur.
Six1-Eya2 inh – Six1/Eya2 interaction inhibition; Q15475+O00167; 360,000 compounds, 0.56% hits; AlphaScreen GST-Six1/His-Eya2 binding, biochemical; stronger effect = lower value; activity change, % (test concentration not listed)
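AlphaScreen luminescence read after one hour at 37 °C in darkness. Pin-transferred compounds met GST-Six1 and His-Eya2 protein (5X stock 250 nM/500 nM) plus glutathione donor and Ni-chelate acceptor beads (5X, 50 ug/mL).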
KDM4E inh – JMJD2E (human) inhibition; 230,000 compounds, 1.6% hits; JMJD2E catalytic domain, FDH-coupled NADH fluorescence (FDH is formaldehyde dehydrogenase); Potency, µM (highest dose often 57.1 µM), actives largely listed as inhibitors; B2RXH2; active = well fitted inhibition curve with a large enough effect, not every such curve was filed as active; inconclusive = small, poorly fitted or top-dose-only effect, or another doubt; inactive = no such curve, though single readings can be large or run the other way; also: nearly all actives have a fitted effect of over 50% in size
Target sequence (B2RXH2 1-337 limits assumed): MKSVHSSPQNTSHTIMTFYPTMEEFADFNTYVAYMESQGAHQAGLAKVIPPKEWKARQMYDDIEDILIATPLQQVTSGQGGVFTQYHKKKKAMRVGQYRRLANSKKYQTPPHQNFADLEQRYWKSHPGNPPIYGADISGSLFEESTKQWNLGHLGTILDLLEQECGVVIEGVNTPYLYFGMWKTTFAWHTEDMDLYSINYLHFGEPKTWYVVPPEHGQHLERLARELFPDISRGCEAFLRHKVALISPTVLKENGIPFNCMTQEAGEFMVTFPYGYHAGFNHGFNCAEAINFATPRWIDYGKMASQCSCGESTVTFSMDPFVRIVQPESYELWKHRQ
L3MBTL1 inh – L3MBTL1 (human) inhibition | Q9Y468 | Potency, µM (titrated, usually from 57.1 µM), usual class: inhibitors | 230,000 compounds, 0.66% hits | AlphaScreen L3MBTL1–H3K9me1 peptide binding | AID 485360; active = well fitted inhibition curve with a large enough effect; inconclusive = small, poorly fitted or top-dose-only effect; inactive = no such curve, though single readings can be large or run the other way; also: nearly all actives have a fitted effect of over 60% in size
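L3MBTL1 (50 nM) pre-complexed 30 min with biotinylated H3(1-15)K9me1 peptide (75 nM), then compounds added for 30 min at room temperature; AlphaScreen streptavidin donor/nickel chelate acceptor beads (10 ug/mL final) read after 30 min dark incubation.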
CtBP-E1A inh – CtBP/E1A binding inhibition; AlphaScreen GST-E1A/His-CtBP binding, 1536-well; stronger effect = lower value; activity change, % (no concentration beside the values); 340,000 compounds, 0.49% hits; AID 651724
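Homogeneous bead-based format: GST-tagged E1A captured on glutathione donor beads, His-tagged CtBP on nickel acceptor beads; compounds precede bead addition by 2 h at 37 °C.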
A number is an active result; - = inactive; ? = inconclusive; . = no result shown; ! = not active in a repeat; [ ] = dose if it differs, or a comment. Rule as the data show it, unless noted: active = activity change below about -65%; inconclusive = mostly about -30% to -63%; inactive = weaker than that.

SMILES	Six1-Eya2 inh	KDM4E inh	L3MBTL1 inh	CtBP-E1A inh
Oc1ccc(/C=N/Nc2nc(N3CCCC3)nc(N3CCCC3)n2)cc1O	-	18µM	-	-
COc1cc([N+](=O)[O-])cc(/C=N/NC(=O)c2cncc(Br)c2)c1O	-93	14µM	?	-90
COc1ccc(/C(C)=N/NC(=O)c2ccncc2)cc1	-	.	-	.
COc1ccc(NC(=O)Nc2cccc3c2O[C@H](CN(C)S(=O)(=O)c2ccc(OC)cc2)[C@@H](C)CN([C@H](C)CO)C3=O)cc1	-	.	-	-
O=[N+]([O-])c1cccc(/C=N/Nc2nc(NCc3ccccc3)nc(N3CCOCC3)n2)c1O	-94	-	-	-67
Cc1ccc(S(=O)(=O)N2[C@H](CC(=O)c3ccc(Cl)c(Cl)c3)OC[C@@H]2C)cc1	-	.	.	-
COc1cc2c(C#N)c(N3CCCC3)nc(N)c2c(N)n1	-	?	?	-73!
Cc1cc(C)cc(NC(=O)CSc2nc(N)c(NC(=O)c3ccc(Br)o3)c(=O)[nH]2)c1	-	.	.	-
COc1ccccc1Nc1ccc2c(O)cc(S(=O)(=O)O)cc2c1	-79	.	.	-88
CC/C=C\C/C=C\C/C=C\C/C=C\C/C=C\C/C=C\CCC(N)=O	.	-	.	.
COc1ccc([C@H]2/C=C\CN(C(=O)CC(C)(C)C)[C@@H](C)C(=O)N2Cc2ccc(F)cc2)cc1	-	.	.	-
Oc1ccc(/C=N/NC(=S)Nc2cccnc2)c(O)c1	-89.9	28.2µM	8.91µM	-81.6
CCCCC1=CC2=C(c3ccco3)C(=O)C(C)(OC(=O)c3ccc(OC)cc3)C(=O)C2=CN1CCOC (stereo not drawn)	-	-[11.4 µM]	.	-
O=C(NCc1cccc(C(F)(F)F)c1)C1C(=O)Nc2ccccc2C(=O)N1Cc1ccccc1 (stereo not drawn)	-	.	.	-
C[C@H]1Cc2c(-c3ccccc3)nc3c(c2CO1)CN(C(=O)NCCc1c[nH]c2ccccc12)CC3	.	-[11.4 µM]	.	.
COc1ccc(-c2csc(Nc3ccc(S(=O)(=O)Nc4cc(OC)nc(OC)n4)cc3)n2)cc1	-	-	-	-
C=CCN1c2ccccc2[C@]23C[C@@H](C(=O)OC)N(S(=O)(=O)c4ccc(C)cc4)C2=NC(C(=O)OC)=C(C(=O)OC)[C@H]13	.	-[11.4 µM]	.	.
O=C(C[n+]1cccc(C(=O)N/N=C/c2ccc(Br)cc2)c1)c1ccccc1	-	.	-	.
NS(=O)(=O)c1ccc(CCNC(=O)CNCCc2ccc(C(F)(F)F)cc2)cc1	-	.	.	.
O=C(COC(=O)c1ccc(O)cc1O)Nc1cccc2ccccc12	-	.	-	-
O=C(O)c1ccc2c(c1)C(=O)/C(=C/c1ccccc1)C2=O	?	-	3.2µM	-
COc1cc2cc(Oc3ccc4ccc(=O)oc4c3)c(=O)oc2cc1OC1OC(COC(=O)CC(C)(O)CC(=O)O)C(O)C(O)C1O (stereo not drawn)	?	?	-	?
O=C(COc1ccc(F)cc1Cl)NC1CCCCCC1	-	.	-	.
CCCCCc1cc(=O)oc2c(C(CCN3CCCC3)c3cc(OC)c(OC)c(OC)c3)c(OC)cc(OC)c12 (stereo not drawn)	-	22.4µM	.	-
O=C(COc1cccnc1[N+](=O)[O-])NCCc1ccc(F)cc1	-	?	-	-
SMILES	Six1-Eya2 inh	KDM4E inh	L3MBTL1 inh	CtBP-E1A inh
O=C(O)CSc1cc(NS(=O)(=O)c2ccc(Cl)cc2)c2ccccc2c1O	-	.	.	?
CSCCC(NS(=O)(=O)c1ccccc1F)C(=O)NCc1cccnc1 (stereo not drawn)	-	.	-	-
Oc1cccc(/C=N/NC(=S)Nc2cccnc2)c1O	-90.6	22.4µM	3.98µM	-94.7
Cc1oc(-c2ccc(Cl)cc2)cc1-c1nn2c(-c3ccco3)nnc2s1	.	-	-	.
Cn1ccc2cc(-c3ccc4ncnc(NCc5cccc(F)c5)c4c3)ccc21	.	.	-	.
O=C(O)c1cc2c(ncc3c(=O)n(-c4ccccc4)[nH]c32)s1	-75	.	.	-68
CSC[C@@H]1NC(=S)N(c2ccc(C)cc2)C1=O	-	-	-	-
Cc1cc(C)c(S(=O)(=O)Nc2cc(SCC(=O)O)c(O)c3ccccc23)cc1C	-	28µM	?	-
COc1ccc(Cc2nc3ccc(C(=O)NCCc4ncccc4C)cc3o2)cc1OC	-	.	.	-
Cn1c(/N=C/c2c(O)ccc3ccccc23)nc2ccccc21	-	-	35.5µM	-
CCSc1ncc(Cl)c(C(=O)Nc2ccc(S(=O)(=O)Nc3ncccn3)cc2)n1	-	.	.	-
CC(C)c1ccc(CNc2ccc(N3CCOCC3)cc2)cc1	-72	?	?	-67
Cc1ccc(-c2nc3c(c(SCC(=O)Nc4cccc(C(=O)O)c4)n2)Cc2cccc(C)c2O3)cc1	.	.	5.6µM	.
COc1ccc(C(=O)COC(=O)C2COc3ccccc3O2)c(OC)c1 (stereo not drawn)	-	.	.	-
O=C(C[n+]1cccc(CO)c1)Nc1nc2ccccc2s1	-	10µM	-	-
O=S1(=O)N=C(N(CCO)/N=C/C=C/c2ccccc2)c2ccccc21	-85	?	-	-89
O=C(OCN1C(=O)c2ccccc2C1=O)c1cccnc1SC(F)F	-	.	.	-
Oc1ccc(C=Nc2ccc3ncccc3c2)c(O)c1	.	4.5µM	-	.
CN(C)N1C(N)=C(C#N)C(c2cccc([N+](=O)[O-])c2)C2=C1CC(C)(C)CC2=O (stereo not drawn)	-	.	.	-
COCCn1c(SCC(=O)NC2CCCC2)nnc1-c1ccco1	-	.	.	-
CCCC#Cc1ccc2c(c1)O[C@H](CN(C)S(=O)(=O)c1cccc(OC)c1)[C@H](C)CN([C@H](C)CO)S2(=O)=O	-	.	.	-
CNC(=S)N=Nc1c(O)[nH]c2ccccc12	-70	-	-	-69
CCc1ccc(S(=O)(=O)/N=C2\C=C(Nc3ccc(O)cc3)C(=O)c3ccccc32)cc1	-70	.	.	-89
COc1ccccc1CNC(=O)C1CCN(S(=O)(=O)c2ccc(N3CCCC3=O)cc2)CC1	-	.	.	-
CCc1ccc(S(=O)(=O)/N=C2/C=C(Sc3ncn[nH]3)C(=O)c3ccccc32)cc1	-	3.5µM	?	-
SMILES	Six1-Eya2 inh	KDM4E inh	L3MBTL1 inh	CtBP-E1A inh
CC1=C/C(=C(\c2cc(C)c(O)c(Br)c2)c2ccccc2S(=O)(=O)O)C=C(Br)C1=O	-92	.	22µM	-75
Nc1nonc1C(=O)N/N=C/c1cc(Br)ccc1O	-93	3.5µM	1.4µM	-92
O=[N+]([O-])c1cc(CN2CCN(c3ccccc3)CC2)c(O)c2ncccc12	-91	-	4µM	-95
CS(=O)(=O)c1ccc(C(=O)Nc2nc(-c3ccco3)c(-c3ccco3)s2)cc1	?	.	7.1µM	-
COc1cc(O)c(/C=N/NC(=O)c2ccncc2)c(OC)c1[N+](=O)[O-]	?	22µM	.	.
CC(C)(C)c1nnc(N/N=C/c2cc(Br)ccc2O)n(N)c1=O	-90	22µM	?	-94
CCOC(=O)c1ccc(NC(=O)Nc2ccc(F)cc2)cc1	-	-	.	-
O=C(/C=C/c1ccc(F)cc1)NC(=S)N1CCN(c2ccccn2)CC1	-	-	-	-74
CCOC(=O)c1ccc(NC(=O)C2COc3ccccc3O2)cc1 (stereo not drawn)	-	.	-	-
O=C(N/N=C/c1ccc(OC(=O)c2ccc(Br)cc2)cc1)c1ccncc1	?	.	.	-
Cc1ccc(N=c2ssnc2Cl)cc1	-	11µM	-	-
C/C(=C\C[Si](C)(C)C)CCC=O	.	-	.	.
COC(=O)c1ccc(C(NC(=O)OCc2ccccc2)/C(=C/[C@@H](C)C(=O)NCc2cc(C)on2)c2cccnc2)cc1 (stereo partly drawn)	.	-	.	.
C=CCSc1nnc(-c2cccc3ccccc23)o1	.	.	7.9µM	.
Nc1c(N)c2ccccc2oc1=O	-	?	.	-
